Experimental data from PubChem BioAssay (Tox21).
Records with an inconclusive call do not appear. Entries that show only a call come without a potency. Values without a mark were called inactive. Activity calls are given as the source filed them. Unless noted, calls follow the shape of the dose curve; as a rule, active = well fitted cell-killing curve with a large enough effect in the repeat runs (not every such curve was filed as active); inconclusive = weak or mixed curves, or effect the other way; inactive = no such curve, though single readings can be large or run the other way.

system: not listed separately; test: qHTS assay to identify small molecule agonists of the farnesoid-X-receptor (FXR) signaling pathway - cell viability counter screen (AID 743218; active = well fitted cell-killing curve with a large enough effect in the repeat runs; also: nearly all actives have a fitted effect of over 45% in size); settings: FXR-bla HEK293T viability, CellTiter-Glo luminescence, 16 h; series mostly up to 62.6 µM; viability change, negative = cytotoxic: at the top concentration
Summary of the method: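 Parallel cytotoxicity test: compound-treated (16 h, 37 C) HEK 293T FXR-bla reporter cells were lysed with CellTiter-Glo and luminescence recorded.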

Row | Compound | Potency | viability change, negative = cytotoxic
1 | Cc1cccc2ccccc12 | inactive | 
2 | O=C(O)Cc1cccc2ccccc12 | inactive | 
3 | O=C(O)CN(CC(=O)O)CC(=O)O |  | 16.4%
4 | COc1cc(O)c(C(=O)c2ccccc2)cc1S(=O)(=O)O | inactive | 
5 | CCCCCCCCCCCCCC(=O)OC(C)C | inactive | 
6 | COc1cc(C=O)ccc1O | inactive | 
7 | CC1=NN(c2ccccc2)C(=O)C1 | inactive | 
8 | C[C@]12C[C@H](O)[C@H]3[C@@H](CCC4=CC(=O)CC[C@@]43C)[C@@H]1CC[C@@H]2C(=O)CO | inactive | 
9 | CCCCC/C(C=O)=C\c1ccccc1 | inactive | 
10 | CC(O)COc1ccccc1 (stereo not given) | inactive | 
11 | O=C1CCCCCN1 |  | -3.67%
12 | Cc1cnc(NC(=O)C2=C(O)c3ccccc3S(=O)(=O)N2C)s1 | inactive | 
13 | CC(=O)c1ccc(S(=O)(=O)NC(=O)NC2CCCCC2)cc1 | inactive | 
14 | Cn1cnc2c1c(=O)[nH]c(=O)n2C | inactive | 
15 | COC(=O)C1CCC(C(=O)OC)CC1 (stereo not given) | inactive | 
16 | O=C(OCc1ccccc1)c1ccccc1 | inactive | 
17 | COc1ccccc1O |  | 16.8% [at 81.1 µM]
18 | CCOC(=O)C(C)(C)Oc1ccc(Cl)cc1 | inactive | 
19 | c1ccc2[nH]c(-c3cscn3)nc2c1 | inactive | 
20 | NC(=O)c1ccc([N+](=O)[O-])cc1Cl | inactive | 
21 | Cc1c(N(C)C)c(=O)n(-c2ccccc2)n1C | inactive | 
22 | Cc1ccc(O)c(-n2nc3ccccc3n2)c1 | inactive | 
23 | COCCOCCOC |  | 0.147%
24 | CC(C)CC(C)CC(O)CC(C)C (stereo not given) |  | 6.56% [at 81.1 µM]
25 | Oc1cccc(O)c1 | inactive | 
26 | CCCCCCCCCCCCCCCCCC(=O)OCC(O)CO (stereo not given) | inactive | 
27 | COCC(C)N (stereo not given) | inactive | 
28 | CCn1cc(C(=O)O)c(=O)c2ccc(C)nc21 | inactive | 
29 | C=CCOC(=O)CC(C)C | inactive | 
30 | COC(=O)c1ccc(C=O)cc1 | inactive | 

target: Bile acid receptor (Homo sapiens) (UniProt Q96RI1); test: qHTS assay to identify small molecule agonists of the farnesoid-X-receptor (FXR) signaling pathway (AID 743220; active = well fitted activation curve with a large enough effect in the signal ratio in the repeat runs, not every such curve was filed as active; the % refers to the signal ratio); settings: HEK293T FXR-UAS-bla, beta-lactamase FRET ratio, 16 h; series mostly up to 62.6 µM; activation: at the top concentration
Summary of the method: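 Beta-lactamase reporter under UAS control in GeneBLAzer FXR HEK 293T cells (5000/well) measured with LiveBLAzer FRET substrate after 2 h at room temperature. Compound exposure lasted 16 h at 37C.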

Chain of Bile acid receptor (Homo sapiens) (Q96RI1 whole entry, looked up): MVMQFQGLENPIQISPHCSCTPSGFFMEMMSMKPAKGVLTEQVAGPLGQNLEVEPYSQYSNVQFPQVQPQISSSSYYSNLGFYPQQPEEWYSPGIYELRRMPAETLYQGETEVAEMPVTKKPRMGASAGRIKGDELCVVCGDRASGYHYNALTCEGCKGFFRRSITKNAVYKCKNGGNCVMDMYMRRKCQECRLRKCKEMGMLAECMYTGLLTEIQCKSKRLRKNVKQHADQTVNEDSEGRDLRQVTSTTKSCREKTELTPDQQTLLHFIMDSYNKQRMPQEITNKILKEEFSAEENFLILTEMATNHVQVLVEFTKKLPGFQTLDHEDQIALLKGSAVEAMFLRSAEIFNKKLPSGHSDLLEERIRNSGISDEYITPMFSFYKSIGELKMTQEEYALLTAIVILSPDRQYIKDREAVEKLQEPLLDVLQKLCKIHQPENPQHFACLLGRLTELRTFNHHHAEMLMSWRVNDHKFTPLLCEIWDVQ

Row | Compound | outcome
31 | Cc1cccc2ccccc12 | inactive
32 | O=C(O)Cc1cccc2ccccc12 | inactive
33 | O=C(O)CN(CC(=O)O)CC(=O)O | inactive
34 | COc1cc(O)c(C(=O)c2ccccc2)cc1S(=O)(=O)O | inactive
35 | CCCCCCCCCCCCCC(=O)OC(C)C | inactive
36 | COc1cc(C=O)ccc1O | inactive
37 | CC1=NN(c2ccccc2)C(=O)C1 | inactive
38 | C[C@]12C[C@H](O)[C@H]3[C@@H](CCC4=CC(=O)CC[C@@]43C)[C@@H]1CC[C@@H]2C(=O)CO | inactive
39 | CCCCC/C(C=O)=C\c1ccccc1 | inactive
40 | CC(O)COc1ccccc1 (stereo not given) | inactive
41 | O=C1CCCCCN1 | inactive
42 | Cc1cnc(NC(=O)C2=C(O)c3ccccc3S(=O)(=O)N2C)s1 | inactive
43 | CC(=O)c1ccc(S(=O)(=O)NC(=O)NC2CCCCC2)cc1 | inactive
44 | Cn1cnc2c1c(=O)[nH]c(=O)n2C | inactive
45 | COC(=O)C1CCC(C(=O)OC)CC1 (stereo not given) | inactive
46 | O=C(OCc1ccccc1)c1ccccc1 | inactive
47 | COc1ccccc1O | inactive
48 | CCOC(=O)C(C)(C)Oc1ccc(Cl)cc1 | inactive
49 | c1ccc2[nH]c(-c3cscn3)nc2c1 | inactive
50 | NC(=O)c1ccc([N+](=O)[O-])cc1Cl | inactive
51 | Cc1c(N(C)C)c(=O)n(-c2ccccc2)n1C | inactive
52 | Cc1ccc(O)c(-n2nc3ccccc3n2)c1 | inactive
53 | COCCOCCOC | inactive
54 | CC(C)CC(C)CC(O)CC(C)C (stereo not given) | inactive
55 | Oc1cccc(O)c1 | inactive
56 | CCCCCCCCCCCCCCCCCC(=O)OCC(O)CO (stereo not given) | inactive
57 | COCC(C)N (stereo not given) | inactive
58 | CCn1cc(C(=O)O)c(=O)c2ccc(C)nc21 | inactive
59 | C=CCOC(=O)CC(C)C | inactive
60 | COC(=O)c1ccc(C=O)cc1 | inactive

system: not listed separately; test: qHTS assay to identify small molecule antagonists of the farnesoid-X-receptor (FXR) signaling pathway - cell viability counter screen (AID 743221); settings: FXR-bla HEK293T viability, CellTiter-Glo luminescence, 16 h; series mostly up to 62.6 µM; activity change, negative = cytotoxicity: at the top concentration; also: nearly all actives have a fitted effect of over 50% in size
Summary of the method: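 HEK 293T FXR-bla cells, 5 h pre-incubation; compound + CDCA 50 uM final, 16 h, 37 C; beta-lactamase FRET read first, then CellTiter-Glo luminescence, 30 min RT.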

Row | Compound | outcome | activity change, negative = cytotoxicity
61 | Cc1cccc2ccccc12 | inactive | 
62 | O=C(O)Cc1cccc2ccccc12 | inactive | 
63 | O=C(O)CN(CC(=O)O)CC(=O)O | inactive | 
64 | COc1cc(O)c(C(=O)c2ccccc2)cc1S(=O)(=O)O | inactive | 
65 | CCCCCCCCCCCCCC(=O)OC(C)C | inactive | 
66 | COc1cc(C=O)ccc1O | inactive | 
67 | CC1=NN(c2ccccc2)C(=O)C1 | inactive | 
68 | C[C@]12C[C@H](O)[C@H]3[C@@H](CCC4=CC(=O)CC[C@@]43C)[C@@H]1CC[C@@H]2C(=O)CO | inactive | 
69 | CCCCC/C(C=O)=C\c1ccccc1 | inactive | 
70 | CC(O)COc1ccccc1 (stereo not given) | inactive | 
71 | O=C1CCCCCN1 | inactive | 
72 | Cc1cnc(NC(=O)C2=C(O)c3ccccc3S(=O)(=O)N2C)s1 | inactive | 
73 | CC(=O)c1ccc(S(=O)(=O)NC(=O)NC2CCCCC2)cc1 | inactive | 
74 | Cn1cnc2c1c(=O)[nH]c(=O)n2C | inactive | 
75 | COC(=O)C1CCC(C(=O)OC)CC1 (stereo not given) | inactive | 
76 | O=C(OCc1ccccc1)c1ccccc1 |  | 0.99% [at 81.1 µM]
77 | COc1ccccc1O | inactive | 
78 | CCOC(=O)C(C)(C)Oc1ccc(Cl)cc1 | inactive | 
79 | c1ccc2[nH]c(-c3cscn3)nc2c1 | inactive | 
80 | NC(=O)c1ccc([N+](=O)[O-])cc1Cl | inactive | 
81 | Cc1c(N(C)C)c(=O)n(-c2ccccc2)n1C | inactive | 
82 | Cc1ccc(O)c(-n2nc3ccccc3n2)c1 | inactive | 
83 | COCCOCCOC | inactive | 
84 | CC(C)CC(C)CC(O)CC(C)C (stereo not given) | inactive | 
85 | Oc1cccc(O)c1 | inactive | 
86 | CCCCCCCCCCCCCCCCCC(=O)OCC(O)CO (stereo not given) | inactive | 
87 | COCC(C)N (stereo not given) | inactive | 
88 | CCn1cc(C(=O)O)c(=O)c2ccc(C)nc21 | inactive | 
89 | C=CCOC(=O)CC(C)C | inactive | 
90 | COC(=O)c1ccc(C=O)cc1 | inactive | 
